The values that follow come from PubChem BioAssay AID1850 (Southern Research Specialized Biocontainment Screening …, 2009).

“And” between values parts separate entries of the source, which are not always exact repeats. Equal values may be shown once. Hit rate of the full screen: of about 310,000 compounds, about 1,000 (0.32%) were called active. A selection follows. Entries with a potency or affinity are not part of this list. Values without a mark were called inactive. The rule behind the calls is not given here.

This assay is described as follows: PhoP regulon inhibitors, Salmonella typhi PhoP promoter GFP reporter, confirmatory (AID 1850).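 Note: 0% = induced wells with vehicle and 100% = uninduced wells.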 The settings on record: fluorescence, 4 h, at 50 µM, hits give high values.
Take `Cc1ccc(S(=O)(=O)Nc2cc(C(=O)N3CCC4(CC3)OCCO4)ccc2N2CCCCC2)cc1`: the inhibition was 3.06%.

With `Cc1nc(SCC(=O)Nc2cc(Cl)ccc2[N+](=O)[O-])nc(C)c1C`, the inhibition is 1.39%.

With `O=C(CSc1nc2ccccc2[nH]1)N1CCN(C(=O)c2ccco2)CC1`, the inhibition was -8.53%.

As to `CCCOc1ccc(CCCN=C(N)N)cc1Cl`, the inhibition is 22.8%.

Turning to `COc1ccc(CSC(=N)N)cc1[N+](=O)[O-]`, the inhibition is -11.2%.

Take `CCOc1ccc(CSC(=N)N)cc1[N+](=O)[O-]`: the inhibition was -0.03%.

On to `CCOc1ccc(CN=C(N)N=C(N)N)cc1Cl`, for which the inhibition is 20%.

As for `CCCCOc1ccc(CSCCN)cc1Cl`, the inhibition was 12%.

In the case of `CCOc1ccc(CSC(=N)N)cc1Cl`, the inhibition is 20.5%.

`CCCCOc1ccc(CSC2=NCCN2)cc1[N+](=O)[O-]`: the inhibition is 7.52%.

In the case of `CCCOc1ccc(CSC2=NCCN2)cc1[N+](=O)[O-]`, the inhibition was 23.3%.

Turning to `Cc1cc(C(=O)Cn2nc(C(=O)O)c3ccccc3c2=O)c(C)n1-c1ccc(OC(F)F)cc1`, the inhibition is -17.2%.

For the compound `CCOC(=O)c1ccc(NC(=O)N2CCOCC2)cc1`, the inhibition is 9.07%.

For the compound `O=C(CCN1C(=O)C2CC=C(Cl)CC2C1=O)N1CCCCC1` (centres undefined), the inhibition was 4.62%.

Take `O=C1c2ccccc2-c2nc3ccccc3n21`: the inhibition is -6.73% and -7.55%.

Turning to `CCOc1ccc(Br)cc1CSC(=N)N`, the inhibition is -6.33%.

`CCCOc1ccc(Br)cc1CSC(=N)N`: the inhibition is 20.4%.

As for `O=C(CN1C(=O)NC2(CCCC2)C1=O)Nc1ccc(S(=O)(=O)N2CCOCC2)cc1`, the inhibition is -0.54%.

Turning to `OCCNc1nc(-c2ccccc2)nc2ccccc12`, the inhibition is 16%.

Regarding `Cc1cc(NCCO)c2ccccc2n1`, the inhibition is -12.1%.

As for `OCCNc1nc(Nc2ccccc2Cl)nc(N2CCCC2)n1`, the inhibition is -6.06%.

Regarding `OCCNc1nc(NCc2ccccc2)c2ccccc2n1`, the inhibition is -4.21%.

For `O=C(NCCO)c1nc(NCCO)c2ccccc2n1`, the inhibition was -2.84%.

Take `OCCNc1nc(Nc2ccc(O)cc2)nc2ccccc12`: the inhibition is 1.07%.

Regarding `OCCNc1nc(Nc2ccccc2)nc(Nc2ccccc2)n1`, the inhibition is -3.62%.

With `Cc1ccc(Nc2nc(N)c([N+](=O)[O-])c(NCCO)n2)cc1C`, the inhibition is 13.6%.

As for `O=C(CSc1ccc2c(c1)OCCO2)NCc1ccccc1`, the inhibition was 6.58%.

As for `CC(Sc1nnc(Nc2ccccc2)s1)C(=O)NC1CCCc2ccccc21` (centres undefined), the inhibition was 9.25%.

Take `O=C(COc1ccc(Br)cc1)N(CCO)CCO`: the inhibition was -3.36%.

For the compound `O=P(O)(Oc1ccccc1)OC(c1ccccc1)C(F)(F)C(F)(F)F` (centres undefined), the inhibition is 5.37%.

Take `O=C(NCCNS(=O)(=O)c1ccc(Cl)cc1)c1cc(OCC(F)(F)F)ccc1OCC(F)(F)F`: the inhibition was 0.75%.

As for `c1coc(-c2cc(C3CCNCC3)[nH]n2)c1`, the inhibition was 10.6%.

On to `CC(Oc1ccccc1)C(=O)N=C1SC2CS(=O)(=O)CC2N1Cc1ccc(F)cc1` (centres undefined), for which the inhibition was 2.75%.

Consider `COc1cc(C(=O)OCC(=O)NCc2ccc(F)cc2)cc(NC(=O)c2cccs2)c1OC`, for which the inhibition is 12.9%.

For `COCCN(Cc1cc2cc3c(cc2nc1Cl)OCO3)C(=O)c1ccc(C)cc1`, the inhibition is -6.89%.

Consider `CCc1ccc(CN2C(=O)c3ccccc3C2C(=O)NCc2cccnc2)cc1` (centres undefined), for which the inhibition is -8.38%.

As to `OCCNc1nc(Nc2cccc(O)c2)nc2ccccc12`, the inhibition is -3.51%.

As for `COc1ccc(OC)c(Nc2nc(NCCO)c3ccccc3n2)c1`, the inhibition was -0.87%.

`CN1N=C(C(=O)Nc2ccc3c(c2)CCC3)CCC1=O`: the inhibition was -2.98%.

With `COc1cccc(COc2ncnc3sccc23)c1`, the inhibition was 3.57%.

In the case of `O=C(O)c1oc2ccccc2c1CN1CCN(c2ccccc2)CC1`, the inhibition is -0.62%.

Turning to `COc1ccc(OCC(=O)Nn2c(-c3cccc(OC)c3)nc3ccccc3c2=O)cc1`, the inhibition is -2.54%.

Consider `COCCCn1c(SCC(=O)NC2CCCC2)nnc1-c1cccs1`, for which the inhibition is 7.9%.

On to `Nc1ccccc1C(=O)NNC(=O)C(=O)/C=C(\O)c1ccccc1`, for which the inhibition is 3.15%.

As to `COc1ccc(/C(O)=C/C(=O)C(=O)NNC(=O)c2ccccc2)cc1`, the inhibition is 12.4%.

With `COc1ccc(-c2nnc(OC)c3ccccc23)cc1`, the inhibition was -2.2%.

Regarding `O=C(O)C1=C[C@H](c2csc3ccccc23)C[C@H](OCc2ccc(CO)cc2)O1`, the inhibition was 17.9%.

`NS(=O)(=O)c1ccc(CCNC(=O)C2CCCO2)cc1` (centres undefined): the inhibition is -6.93%.

On to `CC(C)N1C(=O)/C(=C\c2nc3ccccc3c(=O)n2-c2ccccc2)c2ccccc21`, for which the inhibition is -1.3%.

Regarding `COc1cc(C(C[N+](=O)[O-])c2c(N)n(C)c(=O)n(C)c2=O)ccc1O` (centres undefined), the inhibition is -9.41%.

For `Cn1c(N)c(C(C[N+](=O)[O-])c2ccccc2Cl)c(=O)n(C)c1=O` (centres undefined), the inhibition is 16%.

Turning to `Cc1c(CCC(=O)NCCCn2ccnc2)c(=O)oc2c(C)c3oc4c(c3cc12)CCCC4`, the inhibition is 2.2%.

Regarding `Cc1ccccc1S(=O)(=O)Cc1ccc(C(=O)O)o1`, the inhibition is -5.44%.

Turning to `Cc1cc(C)cc(Nc2cc(=O)n(C3CCCCC3)c(=O)[nH]2)c1`, the inhibition was 3.88%.

On to `Cn1c(NC2CCCCC2)cc(=O)n(C)c1=O`, for which the inhibition was -41.1%.

On to `O=C(O)c1ccccc1NCc1cccs1`, for which the inhibition was -6.17%.

As for `O=C(NNc1c2ccccc2nc2ccccc12)c1ccccc1Cl`, the inhibition is 5.14%.

For `Cc1cc(C(=O)Cn2nc(C(=O)O)c3ccccc3c2=O)c(C)n1CC(F)(F)F`, the inhibition is -16%.

For the compound `O=C(NNC(=O)C1CC=CCC1)c1cccc(Br)c1` (centres undefined), the inhibition is 5.92%.

As for `CCOc1cc(CN2CCc3c([nH]c4ccccc34)C2)ccc1OC`, the inhibition is -1.33%.

Take `CCCCCc1ccc(CC(=O)O)cc1`: the inhibition was 7.27%.

Take `CCCCCCNC(=O)C(=O)NCCc1ccc(Cl)cc1`: the inhibition was -2.68%.

Turning to `Cc1[nH]c2ccccc2c1C(=O)CN1C(=O)C(=O)N(Cc2ccco2)C1=O`, the inhibition is -2.82%.

With `CN(Cc1ccccc1)CC(O)COc1ccc(CNCc2cc3ccccc3s2)cc1` (centres undefined), the inhibition is 5.91%.

In the case of `CN(Cc1ccccc1)CC(O)COc1ccc(CNCc2cccnc2)cc1` (centres undefined), the inhibition is 6.07%.

For `COc1ccc(OC(C)C(=O)NCc2cccnc2)cc1` (centres undefined), the inhibition is -6.99%.

Take `O=C(Nc1ccc(Cl)c(Cl)c1)c1ccccc1`: the inhibition is -28.6%.

As for `O=C(Nc1cccc(Cl)c1)c1ccccc1`, the inhibition was -1.86%.

For `COc1cc(C)ccc1N(CCCN1C(=O)c2cccc3cccc(c23)C1=O)C(=O)c1cccs1`, the inhibition was -7.11%.

Regarding `O=C1c2ccccc2NC(c2ccccc2O)N1c1ccc(F)cc1` (centres undefined), the inhibition was -11.4%.

In the case of `CC1(C)Cc2c(cnn2-c2cccc(F)c2)C(NC(=O)c2ccc(=O)[nH]n2)C1` (centres undefined), the inhibition was 2.67%.

On to `O=C(CCN1C(=O)c2ccccc2C1=O)Nn1cnnc1`, for which the inhibition is -10.1%.

As for `CC(=O)c1ccc(NC(=O)C2CCCN2S(=O)(=O)c2ccc(F)cc2)cc1` (centres undefined), the inhibition was 0.38%.

As for `O=S1(=O)CCOC[C@H](c2ccccc2)N1Cc1cccc(Cl)c1`, the inhibition was 9.33%.

As for `CCCCOc1ccc(C)cc1CN(CCO)CCO`, the inhibition is -0.81%.

For `C=CCc1cc(C)ccc1OCCCC(C(=O)OCC)C(=O)OCC`, the inhibition was -4.53%.

As for `Cc1cc(NC(=O)c2cccs2)n(-c2ccccc2)n1`, the inhibition was -5.58%.

For `CCOC(=O)c1cn(-c2ccc([N+](=O)[O-])cc2)c2cc(Cl)c([N+](=O)[O-])cc2c1=O`, the inhibition is -25.3%.

On to `O=C(O)c1cn(-c2ccc(F)cc2)c(=O)c2ccccc12`, for which the inhibition is -6.8%.

For `CNC(=O)C(=O)NCC1OCCN1S(=O)(=O)c1ccc([N+](=O)[O-])cc1` (centres undefined), the inhibition is 0.4%.

On to `CC(=O)c1c(C)[nH]c(C(=O)COC(=O)c2ccc3c(=O)n4c(nc3c2)CCC4)c1C`, for which the inhibition was -1.34%.

On to `CCn1nnc(NC(=O)c2ccc(Br)o2)n1`, for which the inhibition is 3.35%.

Turning to `Cc1cccc(NC(=O)c2ccc([N+](=O)[O-])o2)c1C`, the inhibition was -7.49%.

Regarding `CC(=O)c1ccc(NC(=O)c2ccc([N+](=O)[O-])o2)cc1`, the inhibition is 10.8%.

Take `Cc1ccc2nsnc2c1NC(=O)c1ccc([N+](=O)[O-])o1`: the inhibition is 1.72%.

As for `CCn1nnc(NC(=O)c2ccc(-c3ccccc3[N+](=O)[O-])o2)n1`, the inhibition is 11.3%.

For the compound `O=C(Nc1ccc(Cc2ccncc2)cc1)c1ccc(Br)o1`, the inhibition is 7.97%.

With `Cc1ccccc1NC(=O)c1ccc([N+](=O)[O-])o1`, the inhibition was 11.6%.

`O=C(Nc1c(Cl)ccc2nsnc12)c1ccco1`: the inhibition is -5.33%.

Take `Cc1c(C(=O)N2CCC(N3CCSCC3)CC2)oc2c(F)cccc12`: the inhibition was -3.19%.

For `Cc1cc(NC(=O)NCC(F)(F)F)no1`, the inhibition was -7.59%.

Take `CCN(CC)C(=O)c1sc2nc(N3CCOCC3)c3c(c2c1N)CCCC3`: the inhibition is 3.42%.

Turning to `O=C(Nc1ccccc1Cl)NC1(C(=O)NCc2ccncc2)CCCCC1`, the inhibition was 9.06%.

On to `CC(C)Cn1c(SCc2nc3ccccc3c(=O)[nH]2)nc2ccccc2c1=O`, for which the inhibition was -7.91%.

For `Cc1sc(NC(=O)C2=COCCO2)nc1-c1ccc(F)cc1`, the inhibition was -5.87%.

In the case of `O=C1CSC(c2ccc3c(c2)OCO3)N1c1ccc(Oc2ccccc2)cc1` (centres undefined), the inhibition is 7.07%.

`Fc1ccc(CSc2ccc(-c3ccco3)nn2)cc1`: the inhibition was 6.93%.

Take `c1ccc(CSc2ccc(-c3ccco3)nn2)cc1`: the inhibition was 9.52%.

Consider `C[C@]12CCC(=O)C=C1CC[C@@H]1C2CC[C@]2(C)C(=O)CCC12` (some centres undefined), for which the inhibition is -12.1%.
